Measurements as given in PubChem BioAssay.
Active and inactive are the calls of the source. Unless noted, the rule behind the calls is not given here.

Columns and labels:
[1] = compound effects on lung adenocarcinoma cell viability – A549, calcein-AM fluorescence, 48 h, basal, profiling panel (AID 1162); details: higher = more signal; note: test concentration not given here
[2] = compound effects on differentiated 3T3-L1 adipocyte viability – cell-based, 3T3-L1 adipocytes, calcein-AM fluorescence, 48 h, basal, profiling panel (AID 1163); details: 3T3-L1 adipocytes viability, higher = more signal; note: test concentration not given here
[3] = compound effects on hepatocellular carcinoma cell viability – HepG2, calcein-AM fluorescence, 48 h, basal, profiling panel (AID 1164); details: higher = more signal; note: test concentration not given here
[4] = compound effects on multiple myeloma cell viability – MM1S, calcein-AM fluorescence, 48 h, basal, profiling panel (AID 1165); details: higher = more signal;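 note: viability of MM1S multiple myeloma cells under basal unstimulated conditions; test concentration not given here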
[5] = calcein-AM signal in unstimulated myeloma cells – cell-based, calcein-AM fluorescence, 48 h, PK04 Diversity Set, profiling panel (AID 1166); details: RPMI8226 myeloma viability, higher = more signal;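 note: cells grown under basal conditions without added stimulus; test concentration not given here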
[6] = JC-1 mitochondrial signal, unstimulated HepG2 cells – cell-based, JC-1 fluorescence, 24 h, 100 nL compound, profiling panel (AID 1167); details: HepG2 mitochondrial potential, higher = more signal; note: test concentration not given here
[7] = JC-1 mitochondrial signal, unstimulated adipocytes – cell-based, JC-1 fluorescence, 3T3-L1 adipocytes, 24 h, 100 nL compound, profiling panel (AID 1168); details: JC-1 mitochondrial fluorescence, higher = more signal, called active from +8 up or from −8 down; note: test concentration not given here
[8] = JC-1 mitochondrial signal, unstimulated myeloma cells – cell-based, JC-1 fluorescence, RPMI8226, 24 h, 100 nL compound, profiling panel (AID 1169); details: JC-1 mitochondrial potential fluorescence, higher = more signal; note: test concentration not given here
[9] = JC-1 mitochondrial signal, unstimulated MM1S myeloma – cell-based, JC-1 fluorescence, 24 h, 100 nL compound, profiling panel (AID 1170); details: MM1S mitochondrial potential, higher = more signal; note: test concentration not given here
[10] = resazurin metabolic signal in A549 cells – cell-based, resazurin fluorescence, 24 h, PK04 Diversity Set, profiling panel (AID 1171); details: A549 viability, higher = more signal, called active from +8 up or from −8 down; note: test concentration not given here
[11] = resazurin metabolic signal in HepG2 cells – cell-based, resazurin fluorescence, 24 h, PK04 Diversity Set, profiling panel (AID 1172); details: HepG2 viability, higher = more signal; note: test concentration not given here
[12] = budding yeast growth changes without added modifier – OD600, strain BY4716, 24 h, basal condition, primary screen (AID 1173); details: S. cerevisiae BY4716 growth, OD600, 24 h; higher = more signal, called active from +8 up or from −8 down
[13] = viability profiling in MM1S myeloma cells – cell-based, resazurin fluorescence, basal, 24 h, PK04 Diversity Set, profiling panel (AID 1174); details: higher = more signal, called active from +8 up or from −8 down; note: test concentration not given here
[14] = target: Dihydroorotate dehydrogenase (quinone), mitochondrial (Plasmodium falciparum (isolate 3D7)) (UniProt Q08210); assay: inhibition of P. falciparum DHODH – biochemical, C-terminal His tag, absorbance 600 nm, primary screen (AID 1175); details: PfDHODH enzyme, DCIP absorbance 600 nm; higher = more signal, called active from +8 up or from −8 down;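 note: recombinant parasite enzyme with a five histidine tag at its C terminus; test concentration not given here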
Dihydroorotate dehydrogenase (quinone), mitochondrial (Plasmodium falciparum (isolate 3D7)), sequence (Q08210 whole entry, looked up): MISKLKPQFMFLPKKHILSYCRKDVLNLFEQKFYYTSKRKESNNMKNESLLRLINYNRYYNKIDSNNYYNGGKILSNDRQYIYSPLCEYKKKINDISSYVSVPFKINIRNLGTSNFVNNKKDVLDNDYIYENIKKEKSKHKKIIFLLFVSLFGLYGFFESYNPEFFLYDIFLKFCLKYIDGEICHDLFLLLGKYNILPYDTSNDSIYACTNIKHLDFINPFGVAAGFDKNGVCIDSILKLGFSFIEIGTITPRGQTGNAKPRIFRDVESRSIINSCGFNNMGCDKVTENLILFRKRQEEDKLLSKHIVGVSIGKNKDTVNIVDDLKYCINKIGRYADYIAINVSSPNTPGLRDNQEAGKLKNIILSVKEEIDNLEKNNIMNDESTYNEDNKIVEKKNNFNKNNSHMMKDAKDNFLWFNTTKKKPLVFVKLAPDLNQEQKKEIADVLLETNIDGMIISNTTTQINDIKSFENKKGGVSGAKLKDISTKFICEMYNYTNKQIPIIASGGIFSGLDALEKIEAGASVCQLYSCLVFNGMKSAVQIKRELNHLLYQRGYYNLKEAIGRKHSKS

[15] = inhibition of PAO1 biofilm formation – strain PAO1, LB-PBS medium, absorbance 600 nm, primary screen (AID 1176); note: test concentration not given here; details: P. aeruginosa PAO1 growth/biofilm, A600, 12 h; higher = more signal
[16] = growth modulation of vineyard yeast isolate – strain RM11-1a, OD600, basal, 24 h, primary screen (AID 1177);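 note: cultures grown under basal conditions with no added stressor; test concentration not given here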; details: S. cerevisiae RM11-1a growth, OD600, 24 h; higher = more signal, called active from +8 up or from −8 down
[17] = growth of efflux-deficient E. coli DRC39 – strain DRC39, OD650, 24 h, E. coli filamentation inducers, primary screen (AID 1178);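 note: growth measured as culture turbidity by optical density at 650 nm; test concentration not given here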; details: E. coli DRC39 acrAB, higher = more signal, called active from +8 up or from −8 down
[18] = growth of efflux-deficient E. coli DRC39 – strain DRC39, OD650, 48 h, E. coli filamentation inducers, primary screen (AID 1179);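 note: screen aims at cell division blockers that make cells filament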; details: E. coli DRC39 delta-acrAB growth, higher = more signal, called active from +8 up or from −8 down
[19] = viability profiling in RPMI8226 myeloma cells – cell-based, resazurin fluorescence, basal, 24 h, PK04 Diversity Set, profiling panel (AID 1180); details: higher = more signal;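 note: RPMI8826 multiple myeloma cell line at 5000 cells per well; test concentration not given here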
[20] = target: E3 ubiquitin-protein ligase XIAP (Homo sapiens) (UniProt P98170); assay: small molecules binding XIAP protein – biophysical, small-molecule microarray, fluorescence 635 nm, primary screen (AID 1181); details: higher = more signal;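 note: score merges 667 nm emission and signal to noise over triplicate slides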
E3 ubiquitin-protein ligase XIAP (Homo sapiens), sequence (P98170 whole entry, looked up): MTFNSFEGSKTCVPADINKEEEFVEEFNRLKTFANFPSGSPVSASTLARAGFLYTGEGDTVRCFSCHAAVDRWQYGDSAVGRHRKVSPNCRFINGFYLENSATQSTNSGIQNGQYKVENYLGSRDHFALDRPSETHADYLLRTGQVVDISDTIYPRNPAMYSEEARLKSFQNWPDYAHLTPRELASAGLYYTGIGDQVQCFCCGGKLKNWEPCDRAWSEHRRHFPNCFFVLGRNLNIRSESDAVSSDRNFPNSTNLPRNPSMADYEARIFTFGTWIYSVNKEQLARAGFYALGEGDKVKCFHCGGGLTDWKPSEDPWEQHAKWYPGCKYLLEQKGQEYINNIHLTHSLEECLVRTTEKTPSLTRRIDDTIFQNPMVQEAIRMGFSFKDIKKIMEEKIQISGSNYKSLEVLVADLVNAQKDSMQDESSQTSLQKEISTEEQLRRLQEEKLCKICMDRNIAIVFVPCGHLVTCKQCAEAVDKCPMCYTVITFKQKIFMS

Row | Structure (SMILES) | z-score [1] | z-score [2] | z-score [3] | z-score [4] | z-score [5] | z-score [6] | z-score [7] | z-score [8] | z-score [9] | z-score [10] | z-score [11] | z-score [12] | z-score [13] | composite z-score [14] | z-score [15] | z-score [16] | z-score [17] | z-score [18] | z-score [19] | composite z-score [20]
1 | Cc1ccc(S[C@]2(C(=O)NC(C)C)CC(=O)N(Cc3ccccc3Cl)[C@@H]2c2ccc(CO)cc2)cc1 | 0.175 | 0.35 | -0.12 | -0.387 | -2.06 | -0.142 | -0.397 (inactive) | -0.0618 | 0.551 | 0.232 (inactive) | -0.167 | -0.624 (inactive) | -0.514 (inactive) | -0.674 (inactive) | 1.52 (inactive) | 0.343 (inactive) | -0.332 (inactive) | -0.963 (inactive) | 0.351 | -0.0072
2 | COC(=O)[C@@]1(Cc2ccc(F)cc2)[C@H]2c3cc(C(=O)N4CCCC4)n(CC4CC4)c3C[C@H]2CN1C(=O)c1ccccc1 | -0.393 | 0.498 | -0.713 | -0.691 | -2.11 | 1.62 | -1.07 (inactive) | -0.232 | -0.51 | -0.665 (inactive) | -1.57 | -0.443 (inactive) | -1.65 (inactive) | -0.559 (inactive) | 0.495 (inactive) | 0.056 (inactive) | -0.688 (inactive) | -0.64 (inactive) | -2.11 | 0.705
3 | C=CCNC(=O)[C@@H]1[C@H]2C(=O)O[C@H](c3ccccc3)[C@H](c3ccccc3)N2[C@H](c2ccc(OCCO)cc2)[C@@]12C(=O)N(C(=O)OCCOC)c1ccc(C#CCCO)cc12 | 2.85 | 1.86 | 1.22 | 0.485 | 0.927 | -0.435 | 1.27 (inactive) | -0.709 | -1.07 | -0.477 (inactive) | 0.266 | -0.153 (inactive) | 0.423 (inactive) | -0.767 (inactive) | 2.16 (inactive) | 1.55 (inactive) | 0.756 (inactive) | 0.298 (inactive) | 1.04 | -0.0161
4 | CC(C)CNC(=O)[C@@]1(c2ccc([N+](=O)[O-])cc2)CC(=O)N(C2CCCCC2)[C@@H]1c1ccc(CO)cc1 | -0.0452 | 0.389 | -0.004 | -0.41 | 0.542 | 0.634 | -0.6 (inactive) | -0.426 | 0.771 | 0.436 (inactive) | 0.0751 | -1.68 (inactive) | 1.17 (inactive) | -0.0682 (inactive) | -0.301 (inactive) | -0.377 (inactive) | 0.637 (inactive) | 0.0367 (inactive) | 1.12 | 0.14
5 | CC(C)(C)OC(=O)CC[C@]12N=C(c3ccc(OCCCO)cc3)O[C@H]1c1ccccc1N(Cc1ccccc1)C2=O | 0.413 | 0.709 | 0.909 | -2.74 | -4.27 | 0.0521 | 1.16 (inactive) | -1.2 | -0.0831 | 1.66 (inactive) | 0.851 | 0.342 (inactive) | -0.922 (inactive) | -0.316 (inactive) | 0.95 (inactive) | 2.29 (inactive) | 1.1 (inactive) | 0.124 (inactive) | -1.55 | 0.0968
6 | C=C(COC)C(=O)CC[C@H](OC(=O)c1cccnc1)c1ccc(CO)o1 | -0.15 | -0.266 | -0.53 | -0.401 | -0.535 | -0.981 | -0.492 (inactive) | 0.541 | -0.267 | -0.452 (inactive) | -0.655 | -1.29 (inactive) | -0.317 (inactive) | -3.37 (inactive) | 0.142 (inactive) | -0.663 (inactive) | -0.659 (inactive) | -0.649 (inactive) | -0.732 | 0.0565
7 | C=CCN1C(=O)[C@@]2(O[C@@H](CCO)[C@H]([Si](C)(C)c3ccc(OC)cc3)[C@H]2C)c2cc(N3CCOC3=O)ccc21 | -2.23 | 1.33 | -4.75 | -2.77 | -4.38 | -2.9 | 1.25 (inactive) | -1.08 | -2.3 | -3.36 (inactive) | -5.76 | 1.07 (inactive) | -8.77 (active) | 1.58 (inactive) | 0.519 (inactive) | 4.47 (inactive) | 0.891 (inactive) | 0.231 (inactive) | -6.2 | -0.0807
8 | CO[C@H]1O[C@H](CO)[C@@H](OC(=O)Nc2cccc(F)c2)[C@H](OC(=O)Nc2ccccc2-c2ccccc2)[C@H]1OC(=O)Nc1ccccc1-c1ccccc1 | -4.26 | 0.737 | -4.76 | -3.44 | -4.3 | 0.0525 | 0.461 (inactive) | -0.936 | -1.88 | -6.1 (inactive) | -4.61 | 0.748 (inactive) | -5.86 (inactive) | 0.791 (inactive) | 1.16 (inactive) | 1.03 (inactive) | -0.852 (inactive) | -0.516 (inactive) | -4.87 | -0.0925
9 | O=C1C[C@@](C(=O)NCC(F)(F)F)(c2ccc([N+](=O)[O-])cc2)[C@@H](c2ccc(CO)cc2)N1CC12CC3CC(CC(C3)C1)C2 | -1.8 | 1.4 | -1.57 | -2.72 | -4.39 | -1.09 | -1.29 (inactive) | -1.04 | -0.0442 | -2.08 (inactive) | -1.85 | 0.188 (inactive) | -1.4 (inactive) | 0.042 (inactive) | 0.36 (inactive) | 0.419 (inactive) | -0.229 (inactive) | -0.684 (inactive) | -2.92 | 0.144
10 | C=C(C)[C@@H]1CC=C(C(O)C2C=CC3C(=O)N(c4ccccc4)C(=O)C3N2Nc2ccc(C#N)cc2)CC1 (stereo not given in full) | -0.391 | -0.575 | 0.166 | -0.331 | 0.0001 | -2.47 | -2.61 (inactive) | -0.671 | -0.641 | -0.31 (inactive) | -1.12 | -0.111 (inactive) | -0.591 (inactive) | 0.0143 (inactive) | 1.8 (inactive) | 0.556 (inactive) | -0.688 (inactive) | -0.906 (inactive) | 0.0852 | 0.169
11 | CC(C)=CCCC(C)=CC(O)C1C=CC2C(=O)N(c3ccccc3)C(=O)C2N1Nc1ccccc1F (stereo not given) | 0.154 | 0.0094 | 0.443 | 0.381 | -0.93 | -0.143 | -0.507 (inactive) | -0.271 | -0.426 | 0.598 (inactive) | 0.856 | -1.18 (inactive) | 0.47 (inactive) | -0.323 (inactive) | 0.505 (inactive) | -0.54 (inactive) | 0.131 (inactive) | 0.739 (inactive) | 1.22 | -0.21
12 | COC(=O)C1N=C(c2ccc(OCCCO)cc2)N(c2ccccc2)O1 (stereo not given) | 0.893 | 1.16 | 0.634 | -0.943 | 0.5 | 0.684 | -0.407 (inactive) | -0.44 | 0.042 | 0.953 (inactive) | 0.863 | -1.41 (inactive) | -0.279 (inactive) | -1.24 (inactive) | -1.1 (inactive) | 0.061 (inactive) | 0.642 (inactive) | -0.0518 (inactive) | 1.22 | -0.0118
13 | C[C@]1(C(=O)NCC(F)(F)F)c2ccccc2C(=O)N(Cc2ccccc2)[C@H]1c1ccc(CO)cc1 | -0.431 | -0.2 | 0.57 | -0.503 | 0.514 | 1.97 | 0.113 (inactive) | 0.824 | -1.07 | 0.0906 (inactive) | -0.398 | 0.0742 (inactive) | 0.525 (inactive) | 0.721 (inactive) | -0.0807 (inactive) | 0.433 (inactive) | 0.242 (inactive) | 0.824 (inactive) | 0.937 | -0.102
14 | CN1C=C(C(=O)OCCS(C)(=O)=O)C(C(=O)OCCS(C)(=O)=O)=CC(c2ccc(CO)cc2)=CC1c1cccs1 (stereo not given) | 0.574 | -0.72 | 0.977 | -1.43 | -1.1 | -0.963 | -0.345 (inactive) | -0.627 | 0.0752 | 0.458 (inactive) | 0.0449 | -3.66 (inactive) | -0.727 (inactive) | -0.927 (inactive) | -0.566 (inactive) | -0.363 (inactive) | 0.0198 (inactive) | -0.0834 (inactive) | 0.0779 | 0.246
15 | O=C1[C@@H]2[C@@H](CC(COc3ccccc3)=C3[C@@H](CCc4ccccc4)OB(O)C[C@@H]32)C(=O)N1Cc1ccccc1 | -0.607 | -0.141 | -0.752 | -3.22 | -4.09 | -0.851 | 0.453 (inactive) | -1.07 | 0.253 | -0.0787 (inactive) | -0.665 | -1.23 (inactive) | -0.0801 (inactive) | -0.77 (inactive) | 0.306 (inactive) | -0.0775 (inactive) | -0.304 (inactive) | -0.915 (inactive) | -0.0577 | -0.16
16 | CCCNC(=O)[C@@]1(Sc2ccc(C)cc2)CC(=O)N(C(C)C)[C@@H]1c1ccc(CO)cc1I | 0.505 | 0.49 | -0.658 | -2.65 | -2.09 | 0.632 | -0.769 (inactive) | -0.919 | -1.02 | -0.0866 (inactive) | -0.202 | -1.18 (inactive) | -2.5 (inactive) | -0.5 (inactive) | 0.0714 (inactive) | 0.29 (inactive) | 0.337 (inactive) | -0.202 (inactive) | -2.53 | -0.039
